High-throughput results from PubChem.
Compounds with a hit are over-represented: about 3.3% of the library has one in this group of screens.
PRMT1 inh = PRMT1 (human) inhibition, primary screen; inhibition, % at 2.79 µM; recombinant PRMT1, activity-based probe fluorescence polarization; Q99873; AID 652257; 1.3% of 370,000 active;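 active = inhibition above about 21% made by adding two undisclosed values, limit read from the data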
Target sequence (Q99873 whole entry, looked up): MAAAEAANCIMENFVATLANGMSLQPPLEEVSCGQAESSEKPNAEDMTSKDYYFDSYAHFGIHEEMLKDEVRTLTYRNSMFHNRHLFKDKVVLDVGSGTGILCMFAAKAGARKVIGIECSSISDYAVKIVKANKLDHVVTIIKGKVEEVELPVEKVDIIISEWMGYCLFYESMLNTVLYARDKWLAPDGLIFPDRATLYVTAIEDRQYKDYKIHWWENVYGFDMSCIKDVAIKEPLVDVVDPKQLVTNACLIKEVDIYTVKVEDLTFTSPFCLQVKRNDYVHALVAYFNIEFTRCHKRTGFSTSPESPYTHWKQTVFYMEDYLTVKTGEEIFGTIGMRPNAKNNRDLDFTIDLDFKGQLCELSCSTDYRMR
UHRF1 binding = human UHRF1 methylated DNA binding inhibitors; Q96T88; inhibition, % at 4.4 µM; UHRF1 binding to methylated oligo, TR-FRET; 0.75% of 370,000 active; in the data active = inhibition above about 21%;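 also: UHRF1 SRA domain binding a hemimethylated CpG hairpin DNA probe; 0% = median of test compound wells and 100% = reference inhibitor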
PfG6PD inh = PfG6PD (Plasmodium falciparum) enzyme inhibition. PfGluPho enzyme, NADPH resazurin-diaphorase fluorescence. 0.78% of 350,000 active. inhibition, % at 20 µM;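 active = inhibition reaching at least a set limit at 20 µM in the primary screen, cut at about 59% in these data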;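 also: 0% = DMSO wells with substrate and 100% = DMSO wells lacking glucose-6-phosphate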
PfM18AAP inh = PfM18AAP enzyme inhibition; 1.2% of 290,000 active; inhibition, % at 7.35 µM; recombinant PfM18AAP, H-Glu-NHMec fluorogenic cleavage;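 active = inhibition above the campaign mean inhibition over all tested compounds plus 3 SD, cut at about 28% in these data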;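 also: 0% = plate median of test compound wells and 100% = 2 mM ZnCl2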
MBD2 DNA inh = inhibitors of human MBD2 binding to methylated oligonucleotide; 0.31% of 370,000 active; inhibition, % at 4.4 µM; TR-FRET; in the data active = inhibition above about 13%
PRMT1 inh conf = confirmation of human PRMT1 inhibitors; shares compounds with PRMT1 inh; recombinant His-PRMT1, activity-based probe fluorescence polarization; inhibition, % at 2.79 µM; 42% of 3,300 active;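 active = mean inhibition across replicates above the hit cutoff derived for the earlier primary screen, cut at about 22% in these data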
* hit, by the source's call; · = not tested or not shown.

SMILES	PRMT1 inh	UHRF1 binding	PfG6PD inh	PfM18AAP inh	MBD2 DNA inh	PRMT1 inh conf
CN(CC(=O)O)S(=O)(=O)c1cc(Cl)ccc1Cl	-2	3	-13	2	-7	·
O=C1CC(N2CCC(O)(c3ccc(Br)cc3)CC2)C(=O)N1c1ccc(Cl)cc1 (stereo not drawn)	33*	2	-2	0	-5	0
Cc1c(NC2=C(Cl)C(=O)N(c3ccccc3)C2=O)c(=O)n(-c2ccccc2)n1C	2	-2	2	11	-3	·
O=C(Cn1ccccc1=O)NCc1ccc(F)cc1	-1	1	6	-4	-4	·
O=C(CSc1nc2c(c(C(F)(F)F)n1)CCc1ccccc1-2)NCc1ccco1	26*	1	5	-2	-1	3
COC(=O)c1cccc(-n2c(CCC(=O)O)ccc2-c2cccs2)c1	40*	-2	-16	-17	1	16
CCNc1cccc2c1C(=O)N(C)C2=O	44*	-9	9	-7	-8	46*
CCc1ccc(-c2cn(C3CCCCC3)c(=S)[nH]2)cc1	29*	4	26	-3	3	15
Cc1nc2sc(C(c3ccco3)N3CCN(c4ccc(F)cc4)CC3)c(O)n2n1 (stereo not drawn)	25*	-1	3	-2	4	-3
Cc1cc(C)cc(-c2c(C(=O)c3ccccc3)[nH]c(N)c2C(=O)NCCc2c[nH]c3ccccc23)c1	-4	1	·	·	2	·
O=C(c1cc(-c2ccc(Cl)cc2)n(-c2ccc(Cl)c(Cl)c2)n1)N1CCOCC1	-3	0	31	-2	0	·
Cc1cc(C)c(S(=O)(=O)/N=C2\C=C(Nc3ccc(C(=O)O)cc3)C(=O)c3ccccc32)c(C)c1	14	8	57	-4	-3	·
Cc1cccc(C)c1NC(=O)C(CCc1ccccc1)N1CCN(CCN(C)C)CC1 (stereo not drawn)	1	-1	·	·	1	·
Cc1ccccc1C(=O)NC1CCCCN(Cc2cccc(C(F)(F)F)c2)C1=O (stereo not drawn)	2	-1	·	·	-2	·
O=C(Nc1c(F)c(F)c(F)c(F)c1F)OC[C@@H]1CSCCS(=O)(=O)N1	-2	3	·	·	0	·
Fc1ccc(CSc2ccc(-c3ccco3)nn2)cc1	54*	6	-5	-3	4	-1
CCOC(=O)C1Nc2ccc(Br)cc2C2C=CCC12 (stereo not drawn)	30*	0	6	-13	1	26*
CCC(=O)Nc1ccc2c(c1)nc(CCN1CCC(C)CC1)n2C	-1	-2	-7	-4	5	·
Cc1ccc(NS(=O)(=O)c2ccc3c(c2)n(C)c(=O)n3C)cc1C	25*	5	-11	6	4	8
O=S1(=O)c2ccc(N3CCN(Cc4ccccc4F)CC3)cc2Oc2ccccc2CN1Cc1cn(Cc2ccc(F)cc2)nn1	0	0	·	·	3	·
O=C(NCc1ccccc1)[C@@H]1CCCN1C(=O)[C@H]1CCCN1C(=O)c1c(F)cccc1F	-1	1	·	·	8	·
Cn1cccc1C=NNC(=O)c1cc(-c2ccc(Cl)cc2)n[nH]1	25*	-3	·	·	5	-7
Cc1ncoc1C(=O)Nc1ncc([N+](=O)[O-])s1	39*	0	12	20	-6	2
O=C(CCSc1ccc(Cl)cc1)c1ccco1	41*	4	17	-9	-2	66*
Cc1cccc(OCC(=O)Nc2ccc(S(=O)(=O)Nc3cc(C)nc(C)n3)cc2)c1	-3	-2	-17	0	-6	·
SMILES	PRMT1 inh	UHRF1 binding	PfG6PD inh	PfM18AAP inh	MBD2 DNA inh	PRMT1 inh conf
CCOC(=O)C1=C(Cc2ccc(C)cc2)C(=O)c2ccccc2C1=O	92*	-7	·	-19	-9	27*
Cc1cc(NC(=O)CSc2nnc(COc3ccccc3)n2Cc2ccco2)no1	-2	-2	-8	-10	-1	·
CCN(CC)c1ccc(/C=C2/SC(=O)N(C(C)C)C2=O)o1	27*	-1	45	0	-5	-54
O=C(NCc1n[nH]c(=S)n1-c1cccc(C(F)(F)F)c1)c1ccc(S(=O)(=O)N2CCCCC2)cc1	28*	3	14	7	1	8
O=C(c1ccncc1)c1ccc(N2CCN(C3CC(=O)N(Cc4cccs4)C3=O)CC2)cc1 (stereo not drawn)	3	-3	-5	2	-7	·
Cc1ccc(NCc2ccccc2OCc2ccccc2F)cc1	2	3	23	2	3	·
Cc1cc(C)cc(-n2nnn(C3C/C(=N/NC(N)=S)C4OCC3O4)c2=S)c1 (stereo not drawn)	26*	2	29	-5	-5	5
O=C(CSC1=NCCS1)NC(c1ccccc1)c1ccccc1	58*	-1	12	2	1	66*
O=C(CSCCc1ccccn1)Nc1ccccn1	6	1	9	9	3	·
NS(=O)(=O)c1ccc(CCNC(=O)c2cc(-c3ccco3)nc3ccccc23)cc1	51*	1	34	·	-6	6
COC(=O)C[C@@H]1CC[C@@H]2[C@H](COc3ccc(NC(=O)c4ccc5c(c4)OCO5)cc3C(=O)N2C)O1	2	0	·	·	-2	·
CC(=O)Oc1ccc(N2C(=O)C3C4C=CC(O4)C3C2=O)cc1 (stereo not drawn)	95*	5	11	0	-2	27*
COc1cccc(NC(=O)COC(=O)Cn2c(C)csc2=O)c1	-5	0	5	·	2	·
c1ccc2c(C3=NNC(=NC4CC4)SC3)c[nH]c2c1	38*	3	10	32*	5	3
CN(C)c1ccc(S(=O)(=O)NCC(=O)NCc2ccccc2)cc1[N+](=O)[O-]	27*	-4	18	17	-3	26*
C=C1CCC2C(C)(C)CCC[C@]2(C)[C@H]1CC1=C(O)C(=O)C(CO)=CC1=O (stereo partly drawn)	80*	-1	·	·	0	77*
CCOC(=O)CNC(=O)CSc1nc(-c2ccccc2)ns1	43*	1	31	28*	7	4
CCN(CC)CCn1c2ccccc2c2n[nH]c(=S)nc21	85*	-5	64*	22	-5	58*
O=C(COC(=O)c1ccccc1C(=O)c1ccccc1)NCc1ccc(F)cc1	-3	1	8	-5	-2	·
COc1ccc(C(=O)CC(Sc2ccccc2N)c2ccc(OC)cc2)cc1 (stereo not drawn)	59*	5	21	·	6	29*
Nc1ccccc1N=c1ssnc1Cl	69*	-4	59	21	-6	58*
Cc1cccc(C)c1N1C(=O)c2ccccc2NC(=O)C1C(=O)Nc1ccc2c(c1)OCCO2 (stereo not drawn)	-1	2	·	·	-1	·
O=CN1CCc2scc[n+]2-c2ccccc21	41*	-5	23	21	1	30*
Cc1ccc2c(c1)C(N1CCCC1=O)CC(c1ccco1)N2 (stereo not drawn)	25*	-1	-6	-12	-8	6
